The test system of this assay is VDR:RXRa (NR concentration 270 nM, RXRa partner concentration 90 nM). In words: PBM binding z-score (relative to random genomic background probes); higher = stronger binding; sequences stand for … in GC…GCGATTGACAGCGTAGAATGAAGG
The method, then:
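Protein-binding microarray (Agilent 4x180K custom design, double-stranded 60-nt probes: 5' GC cap, 34-nt variable region, 24-nt constant primer region; full probe sequence given). Purified or IVT nuclear receptor:RXRα heterodimers (3:1 NR:RXRα, mostly 270:90 nM) or homodimers were incubated for 1 h in PBS with 2% milk and no ligand, then detected with Alexa488 antibodies. Fluorescence from o1-orientation probes (~5 replicates averaged) was converted to z-scores against 500 random hg19 background probes. Variable regions are seed direct-repeat (DR0–DR5) sites, all their single-nucleotide variants and half-site ablations.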
In the case of AGGACGAGGGCAATGAGTTGATAGCACGGGTGGC, the PBM binding z-score was found to be 5.11.

Sequence ACAGACAGGTGAAGAAGGTAACTCAGGCTATCAT registered a PBM binding z-score of 0.439.

In turn, CCGACTGGGGCAAAGGTTACAATACTCAGTACGA returned a PBM binding z-score of 1.71.

The sequence CCTACTGTGCCAAAAAGGTCATTGATGCCGATAA returned a PBM binding z-score of 4.92.

Take TCTTGTAGATCAACAGGAGGTTAAGTAAGATCGA: the PBM binding z-score worked out at 0.844.

Sequence ATATGTAGGTTATCGGGTCAGTCAGTTTGCGCAT gave a PBM binding z-score of 4.27.

As for AGAATGAGGTTAAGATCAGGGGAACAGAATACAT, the PBM binding z-score stood at 1.33.

The sequence AATACAGGGTCACTAGGCCAAAGTAGGTACGAAT showed a PBM binding z-score of 4.27.

Consider CCTACTGGGCCACAGGTCATTGATTCCAATGCTC, for which the PBM binding z-score stood at 1.99.

Take TCATATAGGTAAATGCTAGCTGAAAGTCCGATCT: the PBM binding z-score was determined as 0.702.

Regarding ATATTTAGGTTAAGGGTCATTCAGGTTGGTTCGC, the PBM binding z-score was 5.46.

Sequence ACAATTAGTTGAGACGAGGGCAACCGATAGGTTG gave a PBM binding z-score of 0.691.

The sequence ATATTTAGGTTATCGGGTCATTCAGTTTGCGCAT displayed a PBM binding z-score of 5.35.

ATCGCAAGGTCGAGGTGAGTATAGAGAAAGGGAA displayed a PBM binding z-score of 1.43.

In turn, TAGCTTAGGTCATTCAGGGGCCAGTATAGAAAGC gave a PBM binding z-score of 3.19.

In turn, GCGACTGGGGCGTCAGCAGGTTACCATAACTTAA gave a PBM binding z-score of -0.382.

As for CGTACTGGGCCACGAAAGGTCATTGATTCAGTGA, the PBM binding z-score came to 4.47.

CTCGATAGGTCGGTTGAGGTGAGTATACGGATAA had a PBM binding z-score of 0.436.

GCTAACAGGCCATTTGGGTCACTCAATGACGGGC registered a PBM binding z-score of 1.45.

For the sequence AGTCACAGTTCACTAGGTAACGTAAGATTCAGCT, the PBM binding z-score is 1.81.

ACTAGTTGGTCAGCTGAGTTCACACACAATTCGG had a PBM binding z-score of 4.81.

The sequence TGAATGAGGATAAAGATCAGGGAACGTGGCGTCG had a PBM binding z-score of -0.375.

GATACAGGGTCAGATAGAGGCCAGAGTATGGAAA registered a PBM binding z-score of 3.49.

With CCTACTGGGCCATGGTCATTGATCAGTCAAAGCA, the PBM binding z-score is -0.434.

Regarding TCGAGTAGGTTAGTCGGGGCTTTCAGCCAACATA, the PBM binding z-score was -0.0861.

ACTATTAGTTTACTTAGGGCAACCGATACGACGC: the PBM binding z-score stood at 0.639.

The sequence GTACCAAGGTGAATAGGTCGTTTATGAGTAGGCG returned a PBM binding z-score of 1.07.

On to ATATGTAGCTTACATCCGGGTCATTCAGGCTATG, for which the PBM binding z-score amounted to 2.82.

Take AGAATGAGGTTATTAAGATAAGGGAATTGCGGTC: the PBM binding z-score is 1.3.

For the sequence CCTACTGGGCCACGAAAGGTCATTAATTCAGTGA, the PBM binding z-score came to 3.74.

As to AGTCAAAGTACACTAGGTAACGTAAGATTCAGCT, the PBM binding z-score is -0.00797.

On to TCATATACGTAAAAGGTGAAAGTCGGTGTGGTAA, for which the PBM binding z-score worked out at 1.43.

As for AGAATGAAGTTAAGATCAGGGAAACAGAATACAT, the PBM binding z-score was -0.31.

For TAGCCTAGGTCAGATAGGGCCAGTATACGCTATA, the PBM binding z-score is 1.11.

The sequence CGTCCAAGGTCATAGGAGGTCAGTGCAGACAGAT showed a PBM binding z-score of 6.74.

Take TCATATAGGTAAAGGTGAAAGTAGAACGATATGA: the PBM binding z-score stood at 1.01.

For AGAATGAGGTTTAGATCAGGGAAACAGAATACAT, the PBM binding z-score is -0.225.

AGTCAAAGTTCAGGACGAGGTAACGTATAGCACG showed a PBM binding z-score of 3.14.

Sequence TAGCCTAGGTCATGGGCCAGGATACCACGCGAAC had a PBM binding z-score of 1.97.

The sequence GCGATTAGTTGAAAGGGCAACCGAATGATTCTCG showed a PBM binding z-score of 0.316.

The record behind these values is the supplement of paper PMC6555819.
